Only some compounds are listed: those with a hit (about 1.8% of all), similar ones and a draw of the others.
PAD4 inh: PAD4 (human) enzyme inhibition; 330,000 compounds, 0.41% hits; recombinant PAD4, RCA probe fluorescence polarization; Q9UM07; inhibition, % at 6.36 µM;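 active = percent inhibition above a cutoff equal to the mean of all tested compounds plus 3 SD, cut at about 15% in these data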;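 note: 0% = PAD4 with RCA probe and DMSO and 100% = probe without PAD4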
GSTO1 inh: GSTO1 inhibition, counter-screen for RBBP9 inhibitors. 300,000 compounds, 1.1% hits. inhibition, % at 5.96 µM. AID 1974. recombinant GSTO1, activity-based probe fluorescence polarization. P78417;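 active = inhibition above the campaign mean inhibition plus 3 SD, cut at about 35% in these data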;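 note: 0% = GSTO1-1 with DMSO and 100% = wells lacking GSTO1-1 enzyme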
Fam108B inh: counter-screen for RBBP9 inhibitors: inhibitors of mouse Fam108B; recombinant Fam108B, FP-Rh probe fluorescence polarization; inhibition, % at 9.51 µM; 300,000 compounds, 0.33% hits; AID 1947;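 active = inhibition above the screen mean inhibition plus 3 SD, computed separately per campaign, cut at about 18% in these data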;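 note: inhibitors lower polarization as less probe binds the enzyme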
PME-1 inh: PME-1 (human) inhibition; recombinant PME-1, FP-Rh probe fluorescence polarization; inhibition, % at 5.9 µM; 320,000 compounds, 0.53% hits; AID 2130;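 active = inhibition above the campaign mean of all compounds plus 3 SD, cut at about 26% in these data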;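 note: competitive labeling of PME-1 active site by serine hydrolase directed probe; 0% = PME-1 with DMSO and 100% = wells lacking PME-1 enzyme; inhibitors block probe labeling so polarization falls and inhibition rises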
LYPLA2 counter: blocks human lysophospholipase 2, a PME1 counter-screen | recombinant LYPLA2, FP-Rh probe fluorescence polarization | inhibition, % at 5.9 µM | 320,000 compounds, 0.38% hits | AID 2177;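 active = inhibition above the screen-wide mean plus 3 SD, limit set per campaign, cut at about 26% in these data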;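 note: 0% = LYPLA2 with DMSO and 100% = wells lacking LYPLA2 enzyme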
Target sequence (O95372 whole entry, looked up): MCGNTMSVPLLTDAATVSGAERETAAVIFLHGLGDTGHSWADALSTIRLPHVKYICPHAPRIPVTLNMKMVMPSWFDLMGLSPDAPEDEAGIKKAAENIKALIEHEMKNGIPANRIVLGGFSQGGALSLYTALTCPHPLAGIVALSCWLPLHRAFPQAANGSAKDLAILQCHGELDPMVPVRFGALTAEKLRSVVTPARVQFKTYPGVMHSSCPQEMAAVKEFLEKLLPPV
LYPLA1 inh: counter-screen for PME1 inhibitors: inhibitors of human LYPLA1; O75608; recombinant LYPLA1, FP-Rh probe fluorescence polarization; inhibition, % at 5.9 µM; 320,000 compounds, 0.16% hits;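 active = inhibition above the mean of all tested compounds plus 3 SD, set per campaign, cut at about 14% in these data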;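 note: inhibitors block serine hydrolase probe labeling of LYPLA1 so polarization falls; 0% = enzyme with DMSO and 100% = wells lacking LYPLA1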
Target sequence (O75608 whole entry, looked up): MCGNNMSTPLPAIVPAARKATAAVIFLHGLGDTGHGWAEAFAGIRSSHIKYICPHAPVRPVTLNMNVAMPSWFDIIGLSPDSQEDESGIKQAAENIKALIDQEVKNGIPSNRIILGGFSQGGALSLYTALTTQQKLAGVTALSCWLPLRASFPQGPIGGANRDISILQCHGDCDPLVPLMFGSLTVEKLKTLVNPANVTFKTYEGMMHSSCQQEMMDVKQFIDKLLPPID
LYPLA2 confirm: counter-screen for PME1 inhibitors: confirmation of human LYPLA2 inhibitors | 1,100 compounds, 72% hits | recombinant LYPLA2, FP-Rh probe fluorescence polarization | inhibition, % at 5.9 µM | shares compounds with LYPLA2 counter;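 active = mean inhibition across replicates above the hit cutoff set in the primary screen, cut at about 26% in these data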;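 note: blocked labeling of the enzyme by serine hydrolase FP-Rh probe lowers polarization; 0% = enzyme with DMSO and 100% = wells lacking LYPLA2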
LYPLA2 gel ABPP: LYPLA2 (human) inhibition, late stage results; inhibition, % at 20 µM; 150 compounds, 30% hits; shares compounds with LYPLA2 counter; rhLYPLA2 in mouse brain proteome, gel ABPP FP-Rh;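 active = inhibition of LYPLA2 enzyme probe labeling above about 50%, limit read from the data; inactive = inhibition below that limit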;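 note: loss of FP-Rh probe labeling of the LYPLA2 gel band measured as band density; 0% = DMSO only control band and 100% = blank gel background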
Active calls of the source: *; · = no result shown.

SMILES	PAD4 inh	GSTO1 inh	Fam108B inh	PME-1 inh	LYPLA2 counter	LYPLA1 inh	LYPLA2 confirm	others
COc1ccc(CCNC(=O)c2ccc(NC(=O)CC3SC(N4CCCC4)=NC3=O)cc2)cc1 (stereo unspecified)	3	-2	5	-4	52*	0	58*	LYPLA2 gel ABPP=25
Cc1cc(OCC(=O)Nc2ccc(CN3CCOCC3)cc2)c2c(C)c(C)c(=O)oc2c1	2	-8	-7	-1	30*	-1	36*
Cc1cc(C(=O)NC2CCCc3c2cnn3-c2cccc(C)c2C)n(C)n1 (stereo unspecified)	0	3	-1	1	2	1	·
CC(NCc1ccc(OCc2ccc(Cl)cc2)cc1)C(O)c1ccccc1 (stereo unspecified)	0	-1	3	-8	39*	1	38*
O=C1COc2ccc(C(=O)COC(=O)c3ccc(Cl)cc3[N+](=O)[O-])cc2N1	-4	9	4	3	27*	3	33*
Cc1[nH]n(-c2ccccc2)c(=O)c1C(=O)Nc1ccccc1	-6	-11	2	5	1	4	·
Cc1ccc(S(=O)(=O)Nc2cccc(-n3cnnn3)c2)cc1C(=O)O	-3	2	1	14	33*	1	1
O=C(O)c1ccccc1SCc1cn2cc(Cl)ccc2n1	-1	-1	2	0	32*	2	2
CN(C)c1ccc(NC(=O)CSc2nc3ccccc3c(=O)n2C2CCCCC2)cc1	-2	5	4	1	8	0	·
CC(=O)Nc1cccc(C(=O)OCC(=O)c2ccc(S(=O)(=O)N3CCCCC3)cc2)c1	-2	15	2	-9	66*	8	62*
Cc1nc2ccc(Br)cn2c1C(=O)N/N=C\c1ccccc1Cl	3	-2	-2	-2	7	2	·
CCC(=O)c1ccc(N2CCN(C(=O)c3ccc(F)cc3)CC2)c(F)c1	-4	6	-2	4	16	5	·
CON=Cc1ccc(N2CCN(C(=O)c3cccc(C(F)(F)F)c3)CC2)c([N+](=O)[O-])c1	·	·	·	·	·	·	·	LYPLA2 gel ABPP=88*
CC1(CCC(=O)N2CCCC(N3CCN(c4cccc(C(F)(F)F)c4)CC3)C2)CC1 (stereo unspecified)	-2	-4	0	-2	32*	0	31*
O=C(c1ccc(Br)s1)N1CCN(C/C=C/c2ccccc2)CC1	-3	7	1	2	36*	10	34*
CCC(/C=C1\Sc2ccc(OC)cc2N1CC)=C\c1sc2ccc(OC)cc2[n+]1CCCS(=O)(=O)[O-]	-154	-146	-183	-329	-267	-179	·
Cc1csc(SCC(=O)NC2CCS(=O)(=O)C2)n1 (stereo unspecified)	2	·	·	·	·	·	·
COc1cc2c(cc1NC(=O)Nc1ccc(C)cc1)oc1ccccc12	1	-14	5	12	-18	-7	·
O=C1C2C3C=CC(C2C(=O)N1c1ccccc1O)C1C2C(=O)N(c4ccccc4O)C(=O)C2C31 (stereo unspecified)	-2	11	1	-6	0	0	·
Cc1cc(NC(=O)COC(=O)c2c(C)noc2C)ccc1Br	-1	-2	-4	-6	49*	2	53*
COc1ccc(N/C=C(\C#N)c2ccc(OCCCF)cc2)cc1	3	6	3	6	73*	6	61*	LYPLA2 gel ABPP=37
CC(=O)Nc1ccc(NC(=O)CCCCCN2C(=O)c3ccccc3C2=O)cc1	5	6	-3	-2	14	-2	·
O=C(O)c1cccc(Cn2c(Cl)c(/C=N/NC(=O)c3ccccc3Cl)sc2=O)c1	1	1	2	0	3	-1	·
O=C(CN1C(=O)COc2ccc(S(=O)(=O)N3CCCC3)cc21)Nc1cccc(F)c1	-4	0	3	5	41*	-2	47*
O=[N+]([O-])c1ccc(Oc2cccc3cccnc23)c(Cl)c1	2	-5	1	4	28*	-4	16
SMILES	PAD4 inh	GSTO1 inh	Fam108B inh	PME-1 inh	LYPLA2 counter	LYPLA1 inh	LYPLA2 confirm	others
Cc1cc(C(=O)COc2cccnc2[N+](=O)[O-])c(C)n1-c1ccccc1F	-11	30	0	3	28*	2	25
CCN(CC)C(=O)c1csc(Nc2ccc(C)cc2)n1	0	0	2	2	4	1	·
N#CC1(NC(=O)COC(=O)c2ccccc2[N+](=O)[O-])CCCCC1	-1	4	2	1	5	-2	·
COc1ccc([C@H]2/C=C\CN(S(=O)(=O)c3ccc(C)cc3)[C@@H](C)C(=O)N2Cc2ccc(F)cc2)cc1	0	1	-4	0	3	-2	·
COc1ccc(Cn2c(N)c(C#N)c3nc4ccccc4nc32)cc1OC	-19	11	-1	0	2	-4	·
O=C(Cc1ccc([N+](=O)[O-])cc1)N1CCN(c2ccc([N+](=O)[O-])cc2)CC1	-4	0	1	8	69*	6	69*	LYPLA2 gel ABPP=70*
CCS(=O)(=O)C1=NN2C(=N)/C(=C\c3ccc(OC(=O)c4ccco4)c(OC)c3)C(=O)N=C2S1	-6	-6	-5	-5	0	-5	·
Cc1ccc(OCC(=O)NCc2ccccc2)c([N+](=O)[O-])n1	-1	6	1	-1	54*	3	-5
Cc1ccc(-c2noc(C3CCN(S(=O)(=O)c4ccc5c(c4)OCCO5)CC3)n2)o1	0	2	0	7	56*	6	54*	LYPLA2 gel ABPP=9
COc1ccc(CNc2ccc(S(=O)(=O)N3CCN(C)CC3)cn2)cc1OC	1	2	1	3	4	0	·
Cc1ccc(C)c(N2C(=O)c3ccc(C(=O)OCC(=O)c4c(N)n(C)c(=O)n(C)c4=O)cc3C2=O)c1	-1	-5	-4	0	26*	-1	44*
Cc1cccc(NC(=O)Cn2c([N+](=O)[O-])cnc2C)c1C	1	8	-5	3	31*	7	32*
